# In the supplement of paper PMC6555819:
# Tests used:
# Experiment in all cases: PBM binding z-score (relative to random genomic background probes); higher = stronger binding; sequences stand for … in GC…GCGATTGACAGCGTAGAATGAAGG
# [1] = system: FXR:RXRa (NR concentration 270 nM, RXRa partner concentration 90 nM)
# How it was run: (§1)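 Ligand-free nuclear receptor dimers were bound for 1 h to custom Agilent 4×180K protein-binding microarrays. Detection used antibodies against each partner (one per run). Binding z-scores rest on regression-normalized fluorescence, with random background probes as the reference.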
# [2] = system: LXRa:RXRa (NR concentration 270 nM, RXRa partner concentration 90 nM)
# How it was run: as §1
# [3] = system: LXRa homodimer (NR concentration 270 nM)
# How it was run: as §1
# [4] = system: LXRb:RXRa (NR concentration 270 nM, RXRa partner concentration 90 nM)
# How it was run: as §1
# [5] = system: LXRb homodimer (NR concentration 270 nM)
# How it was run: as §1
# [6] = system: PPARg:RXRa 270nM:90nM, anti-RXR (NR concentration 270 nM, RXRa partner concentration 90 nM)
# How it was run: as §1
# [7] = system: PPARg:RXRa 30nM:10nM, anti-RXR (NR concentration 30 nM, RXRa partner concentration 10 nM)
# How it was run: as §1
# [8] = system: PPARg:RXRa 90nM:30nM, anti-RXR (NR concentration 90 nM, RXRa partner concentration 30 nM)
# How it was run: as §1
# [9] = system: PPARg:RXRa DBDmut IVT, anti-RXR (DBD mutation: RXRa K156A/R161A, NR concentration 270 nM, RXRa partner concentration 90 nM)
# How it was run: as §1
# [10] = system: PPARg:RXRa IVT, anti-PPARg (NR concentration 270 nM, RXRa partner concentration 90 nM)
# How it was run: as §1
# [11] = system: PPARg DBDmut:RXRa IVT, anti-PPARg (DBD mutation: PPARg1 K132A/R137A, NR concentration 270 nM, RXRa partner concentration 90 nM)
# How it was run: as §1
# [12] = system: PPARg DBDmut IVT, anti-PPARg (DBD mutation: PPARg1 K132A/R137A, NR concentration 270 nM)
# How it was run: as §1
# [13] = system: PPARg homodimer (NR concentration 180 nM)
# How it was run: as §1
# [14] = system: PXR:RXRa (NR concentration 270 nM, RXRa partner concentration 90 nM)
# How it was run: as §1
# [15] = system: PXR homodimer (NR concentration 270 nM)
# How it was run: as §1
# [16] = system: RARa:RXR (NR concentration 270 nM, RXRa partner concentration 90 nM)
# How it was run: as §1
# [17] = system: RARa homodimer (NR concentration 270 nM)
# How it was run: as §1
# [18] = system: RARb:RXRa (NR concentration 270 nM, RXRa partner concentration 90 nM)
# How it was run: as §1
# [19] = system: PPARa:RXRa (NR concentration 270 nM, RXRa partner concentration 90 nM)
# How it was run: as §1
# [20] = system: PPARg:RXRa (NR concentration 180 nM, RXRa partner concentration 90 nM)
# How it was run: as §1
Sequence,PBM binding z-score [1],PBM binding z-score [2],PBM binding z-score [3],PBM binding z-score [4],PBM binding z-score [5],PBM binding z-score [6],PBM binding z-score [7],PBM binding z-score [8],PBM binding z-score [9],PBM binding z-score [10],PBM binding z-score [11],PBM binding z-score [12],PBM binding z-score [13],PBM binding z-score [14],PBM binding z-score [15],PBM binding z-score [16],PBM binding z-score [17],PBM binding z-score [18],PBM binding z-score [19],PBM binding z-score [20]
CTTACTGGGCCAAAGGTCATTGATTCCAATGCTC,5.59,5.54,4.28,5.06,0.936,11.2,14.3,13.6,7.41,8.39,2.55,2.05,5.08,5.66,2.72,7.06,1.85,4.62,,
TCAAGTAGGTTACGGGGGCATTCAGGGATGAAGA,3.28,3.4,1.53,5.4,,7.05,6.15,6.95,6.98,7.48,,,3.45,3.45,2.97,3.18,1.26,,4.49,7.97
TAGCCTAGGTCATTCAGGGGCTAGTATAGAAAGC,4.83,3.69,0.257,2.77,0.83,2.22,0.575,1.45,1.49,2.56,-0.0413,0.573,1.3,2.36,-0.268,2.79,-0.106,3.76,,2.12
TTTAGTTGGTCAAAGGTCACACACTCGAAATGCG,6.28,5.76,3.99,5.54,1.9,10.6,11.3,11.6,4.19,7,2.09,2.08,5.45,6.21,1.61,7.55,3.28,5.17,,
CTATGTAGGATAAGGGGGTCATTCAGTTTGAAAG,4.36,4.48,2.61,5.97,,5.95,3.41,5.43,4.4,5.24,,,3.61,5.75,11.1,5.73,2.91,3.27,5.61,5.71
TGAATGAGGTTAAAGGTCAGGGAACGTGGCGTCG,7.23,6,2.34,5.35,1.05,9.95,12.2,12.1,3.7,6.46,1.94,1.25,5.36,,1.01,,3.29,5.08,,
TCTAGCAGGCCATAGGGTCACTCAAGAGGTACGG,2.31,1.65,-0.243,1.73,-0.428,3.27,2.5,3.13,1.23,1.69,-1.22,-0.48,0.644,2.43,-0.246,3.69,0.229,2.75,,2.46
CCGAGTAGGTTACGAGGGGGTATTCAGTGCGAAT,1.23,5.34,0.455,4.28,,3.05,1.22,1.9,4.05,4.17,,,1.24,2.91,0.693,1.99,0.377,1.51,2.87,1.8
